# Bioassay records as filed in PubChem.
# Compounds with a hit are over-represented: about 2.9% of the library has one in this group of screens.
# HSF1 inh: HSF1 inhibitors in luciferase reporter cells, primary screen, cell-based, NIH3T3, luminescence | NIH3T3-HGL HSE-luciferase, MG132-induced, luminescence 8 h; hits give low values | activity change, negative = inhibition, % at 7.5 µM (by protocol) | 0.77% of 300,000 active | AID 2098, 2009;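 active = more than half of replicate wells show activity change below -50%, luminescence cut by over half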;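 note: luciferase reports HSF-1 transcriptional activity via heat shock element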
# Hsp70 act: Hsp70 transcriptional activators, primary screen, cell-based, HeLa, Hsp70 promoter luciferase, luminescence, 10 µM | HeLa Hsp70 promoter luciferase reporter; scaled: vehicle 0, proteasome-inhibitor control 100% | activation, % at 10 µM | 0.04% of 200,000 active;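 active = activation above the mean across all tested compounds plus 3 SD, cutoff set per campaign, cut at about 5.5% in these data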
# S1P4 antag: S1P4 receptor antagonists, primary screen, cell-based | 0.26% of 220,000 active | S1P4-expressing cells, antagonist mode, reporter read-out | AID 1510, 2009 | Sphingosine 1-phosphate receptor 4 (Homo sapiens), O95977 | inhibition, % at 4.98 µM; in the data active = inhibition above about 29%
# Target sequence (O95977 whole entry, looked up): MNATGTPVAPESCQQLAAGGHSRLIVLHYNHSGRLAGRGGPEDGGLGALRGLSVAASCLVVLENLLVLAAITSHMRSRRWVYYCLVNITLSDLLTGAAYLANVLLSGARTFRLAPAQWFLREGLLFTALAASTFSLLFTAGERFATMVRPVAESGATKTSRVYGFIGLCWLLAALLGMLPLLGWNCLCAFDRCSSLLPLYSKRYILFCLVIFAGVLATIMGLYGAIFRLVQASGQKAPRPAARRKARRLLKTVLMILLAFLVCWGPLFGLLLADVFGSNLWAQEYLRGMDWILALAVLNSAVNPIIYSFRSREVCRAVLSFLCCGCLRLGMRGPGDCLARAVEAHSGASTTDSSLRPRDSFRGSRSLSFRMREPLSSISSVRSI
# S1P4 ag: S1P4 receptor agonists, primary screen, cell-based; activation, % at 4.98 µM; AID 1509, 2009; Sphingosine 1-phosphate receptor 4 (Homo sapiens), O95977; 0.35% of 220,000 active; S1P4-expressing cell line, agonist reporter assay; in the data active = activation above about 11%
# S1P3 antagonist: S1P3 receptor antagonists, primary screen, cell-based; Sphingosine 1-phosphate receptor 3 (Homo sapiens), Q99500; CHO S1P3 NFAT-BLA reporter, FRET fluorescence, antagonist mode; inhibition, % at 4.98 µM; 0.27% of 170,000 active; AID 485, 2006;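 active = inhibition above the plate cutoff, the mean inhibition of test wells on that plate plus 3 SD, cut at about 28% in these data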;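 note: cells challenged with S1P at its EC80 of 0.8 µM; blue over green emission ratio from cleaved BLA substrate after 4 h stimulation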
# HSF1 activator: HSF-1 activators, primary screen, NIH3T3-HGL cells, MG132 stress, luminescence, single point | NIH3T3-HGL HSF-1 luciferase reporter, 8 h; 100% = twice DMSO control signal | activation, % at 9 µM | 1.7% of 300,000 active | AID 504408, 2011;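 active = mean replicate activation of at least 50% with a set share of replicates each reaching 50%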
# S1P4 agonist cf: S1P4 receptor agonists, retest, confirmation, cell-based, high throughput; shares compounds with S1P4 ag; S1P4 agonist cell-based reporter assay; activation, % at 4.98 µM; 7% of 740 active; in the data active = activation above about 12%
# S1P1 agonist: S1P1 receptor agonists, human, counter-screen for S1P4 agonist project, cell-based; 4% of 740 active; AID 1563, 2009; shares compounds with S1P4 ag; activation, % at 4.98 µM; S1P1 agonist cell-based assay, activation; in the data active = activation above about 21%
# A number is an active result; 0 = inactive; ? = inconclusive; - = no result shown.
SMILES,HSF1 inh,Hsp70 act,S1P4 antag,S1P4 ag,S1P3 antagonist,HSF1 activator,S1P4 agonist cf,S1P1 agonist
Cc1cnc(NC(=O)CCc2ccccc2)s1,0,-,-,-,-,0,-,-
O=c1oc2c(CN3CCN(CCO)CC3)c(O)ccc2cc1-c1ccccn1,0,-,0,14,0,0,0,0
OCC1CCCC(n2cnc3c(=S)nc[nH]c32)O1 (stereo unspecified),0,-,0,0,0,0,-,-
CN(c1nc2nonc2nc1NC1CC1)C1CCOC1 (stereo unspecified),0,0,0,12,0,0,0,0
CCOC(=O)C1CCN(c2cc(C)nc3cc(-c4cccc(F)c4)nn23)CC1,0,0,0,13,0,0,0,0
COc1ccc(-c2csc(Nc3ccccc3)[n+]2Cc2ccccc2)cc1,0,0,0,0,0,0,-,-
O=C(NC(=S)NCC1CCCO1)c1ccco1 (stereo unspecified),0,0,0,14,0,0,0,0
C=CCn1c(=N)c(C(=O)NCCCOC)cc2c(=O)n3cc(C)ccc3nc21,0,0,0,12,0,0,0,0
O=S(=O)(NCCC(c1ccc(F)cc1)c1ccco1)c1ccccc1 (stereo unspecified),0,0,0,0,0,0,-,-
CC1CCCCC1NC(=O)CNC(=O)c1ccco1 (stereo unspecified),0,-,-,-,-,0,-,-
COc1ccccc1Sc1nc(-c2ccccn2)ncc1OC,0,0,0,0,0,0,-,-
COc1ccc(O)c(C2=Nc3ccccc3N=C(c3ccco3)C2)c1,0,0,0,69.4,-,0,0,0
COc1ccccc1/C=C(/CC(=O)NCc1ccc(F)cc1)c1nc2ccccc2s1,0,0,0,63,0,0,0,0
O=C1CCC([N+](=O)[O-])C(c2ccc3c(c2)OCO3)N1 (stereo unspecified),0,0,0,114,0,0,0,0
CC(=O)N=c1c(C#N)cc2c(=O)n3ccccc3nc2n1CCCOC(C)C,0,-,0,15.9,0,0,0,0
CCOC(=O)/C(C#N)=C/c1cc(C)n(-c2ccc(Br)cc2)c1C,0,0,0,0,-,0,-,-
Cc1ccc2[nH]c(=O)c(CN(C)C(=O)c3cccs3)cc2c1,0,0,0,21.6,0,0,0,0
CCOc1ccc(OCC(=O)OCC(=O)NNC(=O)c2ccc([N+](=O)[O-])cc2)cc1,0,-,-,-,-,0,-,-
CCCCCC(=O)Nc1ccc(Cl)cn1,0,0,0,15,0,0,0,0
CCOC(=O)N1CCN(Cc2nc(-c3ccc(Cl)cc3)no2)CC1,0,0,0,37,-,0,0,0
CCCC(=O)Nc1ccc(-c2nc3cc(C)c(C)cc3o2)cc1,0,0,0,13,0,0,0,0
CC(=O)N1N=C(c2ccc(C)cc2)CC1c1ccc2c(c1)OCO2 (stereo unspecified),0,-,0,0,0,0,-,-
COc1ccc(NCC(=O)n2c(C)c(C)c3ccccc32)cc1OC,0,-,0,0,0,0,-,-
O=C(Nc1ccc(C(=O)N2CCCC2)cc1)c1ccc(F)cc1Cl,0,-,-,-,-,0,-,-
O=[N+]([O-])c1ccc(N2CCOCC2)cc1O,0,-,0,0,0,0,-,-
SMILES,HSF1 inh,Hsp70 act,S1P4 antag,S1P4 ag,S1P3 antagonist,HSF1 activator,S1P4 agonist cf,S1P1 agonist
N#Cc1cnn2ccc(-c3cc(N4CCOCC4)ccc3[N+](=O)[O-])nc12,0,0,0,14,0,0,0,0
CC(C)OCCCn1c(=NC(=O)c2cccs2)c(C#N)cc2c(=O)n3ccccc3nc21,0,-,0,18.6,0,0,0,0
CCOc1cc(CNCCSc2nnnn2C)cc(Br)c1OCc1ccc(F)cc1,0,0,0,41,0,0,0,0
COCCn1c(C)cc(/C=C2/NC(=O)N(c3cccc(Cl)c3)C2=O)c1C,?,0,0,105,0,0,0,0
COC(=O)C1C(=O)c2c([nH]c(C(=O)OC3CCCC3C)c2C)CC1C (stereo unspecified),0,0,0,0,0,0,-,-
CCN1C=CC2=C(C#N)C(N)C(C#N)(C#N)C(c3ccccc3C(F)(F)F)C2C1 (stereo unspecified),0,0,0,0,-,0,-,-
CCOC(=O)C1=C(C)Nc2nc(C)nn2C1c1ccc(C)cc1 (stereo unspecified),0,0,0,13,0,0,0,0
C=CCn1cccc(C(=O)Nc2ccc(C)c(C)c2)c1=O,0,-,-,-,-,0,-,-
Cc1ccc(-c2csc(/C(C#N)=C(\O)CCl)n2)cc1,0,0,0,20,0,0,0,0
COc1ccc(Cl)cc1NC(=S)N1CCCC1,0,0,0,0,0,0,-,-
CCOC(=O)c1cn(Cc2ccccc2)nc1-c1ccccc1,0,-,-,-,-,0,-,-
N#Cc1cccc(NC(=O)CSc2ccc3c4c(cccc24)C(=O)c2ccccc2-3)c1,0,0,0,0,-,0,-,-
CCOc1cc2[nH]c(=S)n(CCCC(=O)NCc3ccco3)c(=O)c2cc1OCC,0,0,0,0,-,0,-,-
Cc1ccc2nc3c(cc(C(=O)NCC4CCCO4)c(=N)n3CCCOC(C)C)c(=O)n2c1 (stereo unspecified),-,0,0,0,0,-,-,-
C=CCc1c(O)c(CC)cc2c(C)cc(=O)oc12,0,-,0,27.7,0,0,0,0
O=C(OCc1ccccc1F)c1cc2ccccc2cc1O,0,-,-,-,-,0,-,-
COc1ccc(C(=O)Nc2ccc3ccccc3c2)c(OC)c1,0,-,-,-,-,0,-,-
Cc1cc(C)nc(NC(=S)NC(=O)c2ccccc2)n1,0,-,-,-,-,0,-,-
COc1ccccc1OCC(=O)Nc1ccncc1,0,-,-,-,-,0,-,-
Cc1ccc(CN2CC(C(=O)NCCCSc3ccccc3)CC2=O)cc1 (stereo unspecified),0,-,-,-,-,0,-,-
CCN(CC)S(=O)(=O)c1ccc(C(=O)NNc2nc(-c3ccccc3)c3cc(Br)ccc3n2)cc1,0,0,0,13,0,0,0,0
c1ccc(SCc2nc3ccccc3[nH]2)cc1,0,0,0,0,-,0,-,-
COc1ccc(-c2c(C#N)c(N)nc3c2CCc2ccccc2-3)cc1OC,0,0,0,13.6,-,0,18.5,0
COc1cc(NC2=CC(=O)CC(C)(C)C2)cc(OC)c1,0,0,0,28.0,0,0,0,0
Cc1cc(C)c(NC(=O)C2c3ccccc3Oc3ccccc32)c(C)c1,0,0,0,0,0,0,-,-
